Compound activity from PubChem BioAssay.
Shown are actives, neighbours in structure and some others; about 11% of the full set was active somewhere.
HEK293 tox = kills HEK 293 cells | HEK 293 viability, ATP luminescence (CellTiter-Glo), 48-72 h | Potency, µM (series often up to 115 µM), for inactives: top-dose activity change, negative = cytotoxicity, hits mostly inhibitors | 94,000 tested, 6.6% active; note: nearly all actives have a fitted effect of over 60% in size
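HEK 293 cells at 250 cells/well were exposed to compounds by pintool transfer for 48 or 72 hr at 37 degree Celsius, 5% CO2. Viability was read as ATP-coupled luminescence with CellTiter-Glo after 10 min at room temperature.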
3T3 cytotox = kills NIH 3T3 cells; NIH 3T3 viability, CellTiter-Glo ATP luminescence, 48-72 h; Potency, µM (top dose mostly 96.7 µM), inactives show at the top dose activity change, negative = cytotoxicity, usual class: inhibitors; 94,000 tested, 4.3% active; note: nearly all actives have a fitted effect of over 55% in size
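NIH 3T3 cells at 400 cells/well received 23 nL of compound by pintool and were incubated 48 or 72 h at 37 °C. Viability was read as ATP-coupled CellTiter-Glo luminescence.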
NPR1 antag = antagonists of human natriuretic peptide receptor Npr1; P16066; HEK293 hNpr1 GloSensor cGMP, ANP-stimulated luminescence; Potency, µM (series often up to 46.3 µM), for the others: at the highest dose activity change, negative = inhibition, actives largely listed as inhibitors; 76,000 tested, 1.6% active; AID 1347048; calls by dose curve; note: nearly all actives have a fitted effect of over 60% in size
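HEK293 cells stably expressing human Npr1 and cGMP GloSensor pGS-40F, loaded 2 h with 2% GloSensor reagent, given compound 30 min at room temperature. Luminescence read before and 20 min after 0.1 nM hNppA.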
FLuc inh = blocks purified firefly luciferase enzyme activity | 76,000 tested, 2.5% active | Potency, µM (top dose mostly 115 µM), actives largely listed as inhibitors | purified P. pyralis luciferase, luminescence, biochemical | P08659; note: nearly all actives have a fitted effect of over 65% in size
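Luminescence read by CCD imaging after purified firefly luciferase (10nM final) was added to substrate buffer holding 10uM D-luciferin and 10uM ATP, pH 7.5, pre-dosed with compound.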
Numbers without * were called inactive; ! = a repeat was not active; [ ] = remark or other dose. Unless noted, calls come from the whole dose curve; as a rule, active = well fitted curve in the direction sought with a large enough effect; inconclusive = small, poorly fitted or top-dose-only effect, or another doubt; inactive = no such curve, though single readings can be large; an effect the other way counts as inactive or inconclusive. % is set by controls: 0 for no effect and ±100 for the full control effect; potency is the fitted concentration of half-maximal effect.

How did COc1ccc(C(=O)NCC2Cn3cccc3C(=O)N2Cc2ccccc2)cn1 (centres undefined) do in these assays?
HEK293 tox: inactive; 3T3 cytotox: -2.0%; NPR1 antag: -1.3%; FLuc inh: inactive

How did CN(Cc1ccccc1)c1ccc2nnc(-c3ccccn3)n2n1 do in these assays?
HEK293 tox: inconclusive; 3T3 cytotox: 44.7µM*; NPR1 antag: -6.3%[70.6 µM]; FLuc inh: inactive

How did CCCC(C)C(=O)N1CCc2[nH]nc(C(=O)NCCCc3ccccc3)c2C1 (centres undefined) do in these assays?
HEK293 tox: 35.5µM*; 3T3 cytotox: 39.8µM*

What do the screens show for `Oc1ccccc1CN1CCOC[C@H]1c1ncc(-c2ccccc2)[nH]1`?
HEK293 tox: inconclusive; 3T3 cytotox: 100µM*; NPR1 antag: -16.3%[70.6 µM]; FLuc inh: inactive

Results for c1ccc(Cn2cc(CN3CCCOCC3)c(-c3cc4ccccc4o3)n2)cc1 ?
HEK293 tox: inconclusive; 3T3 cytotox: inconclusive; NPR1 antag: 1.4%; FLuc inh: 35.5µM*

How did CC(C)C[C@@H]1N[C@H](C(=O)NC2CCC2)Cc2cn(Cc3nccn3C)c3cccc1c23 do in these assays?
HEK293 tox: inconclusive; 3T3 cytotox: 79.4µM*; NPR1 antag: -16.4%[70.6 µM]; FLuc inh: inactive

How did COc1cccc(NC(=O)c2cc(-c3ccccc3C(F)(F)F)nc3c2cnn3C)c1 do in these assays?
HEK293 tox: 22.4µM*; 3T3 cytotox: inconclusive

Results for CC(=O)N1CCN(C(=O)C2CCCCN2Cc2ccc(-c3ccsc3)cc2)CC1 (centres undefined) ?
HEK293 tox: -18.7%; 3T3 cytotox: -23.1%

How did Cc1ccc(CNC(=O)C2CCN(C(=O)c3nnn4c3COC(c3ccc(C)cc3)C4)CC2)cc1 (centres undefined) do in these assays?
HEK293 tox: 1.0%; 3T3 cytotox: 2.3%; NPR1 antag: -1.0%; FLuc inh: inactive

How did CCc1cccc(NC(=O)C2CCN(C(=O)c3nnn4c3COC(c3ccc(OC)cc3)C4)CC2)c1 (centres undefined) do in these assays?
HEK293 tox: 17.8µM*; 3T3 cytotox: inconclusive; NPR1 antag: -2.2%; FLuc inh: inactive

Results for N#Cc1cccc(CN2CCc3nc(C(=O)Nc4cccc(C(F)(F)F)c4)oc3CC2)c1 ?
HEK293 tox: inconclusive; 3T3 cytotox: inconclusive; NPR1 antag: 11.2µM*; FLuc inh: inconclusive

What do the screens show for `c1cc(-c2cc3c(ccn3Cc3ccncc3)c(N3CCOCC3)n2)c2[nH]ncc2c1`?
HEK293 tox: 89.1µM*; 3T3 cytotox: inconclusive; NPR1 antag: -13.4%[70.6 µM]; FLuc inh: inactive

Results for O=[S+]([O-])(NC1CCCN(c2ccc3nnc(C4CC4)n3n2)C1)c1cccc(C(F)(F)F)c1 (centres undefined) ?
HEK293 tox: inconclusive; 3T3 cytotox: 5.62µM*

Results for O=C(c1nccc2ccccc12)N1CCC2(CC1)NCCc1c2[nH]c2ccccc12 ?
HEK293 tox: -26.5%; 3T3 cytotox: -10.5%; NPR1 antag: 0.0%; FLuc inh: inactive

What do the screens show for `O=C(c1ccco1)N1CCCC(Cc2nc(C3CCOCC3)no2)C1` (centres undefined)?
HEK293 tox: -1.6%; 3T3 cytotox: 3.9%; NPR1 antag: -6.3%; FLuc inh: inactive

Results for COc1cccc(NC(=O)c2ccc3c(c2)NC(C)(COCCN(C)C)CO3)c1 (centres undefined) ?
HEK293 tox: inconclusive; 3T3 cytotox: inconclusive; NPR1 antag: -1.0%[70.6 µM]; FLuc inh: inconclusive

What do the screens show for `O=C(O)c1[nH]ncc1CN1CCc2[nH]nc(-c3ccc(-c4ccccc4)cc3)c2C1`?
HEK293 tox: -14.3%; 3T3 cytotox: -6.6%; NPR1 antag: -0.4%; FLuc inh: inactive

How did Cc1ccccc1NC(=O)Cn1c(-c2cccc(Cl)c2)nc(C)c(CCO)c1=O do in these assays?
HEK293 tox: inconclusive; 3T3 cytotox: inconclusive; NPR1 antag: -2.5%; FLuc inh: inactive

Results for FC1CCN(Cc2cn(Cc3ccccc3)nc2-c2cc3ccccc3o2)CC1 ?
HEK293 tox: 31.6µM*; 3T3 cytotox: inconclusive; NPR1 antag: -2.9%; FLuc inh: inactive

What do the screens show for `CCn1ncc(NC(=O)Cn2ncc3cc(-c4cc(F)ccc4F)ccc32)n1`?
HEK293 tox: -63.3%; 3T3 cytotox: inconclusive; NPR1 antag: inconclusive; FLuc inh: inactive

Results for Cn1cc(C(=O)N2CCOc3c(O)cc(-c4csc5ccccc45)cc3C2)cn1 ?
HEK293 tox: 25.1µM*; 3T3 cytotox: inconclusive; NPR1 antag: -17.3%; FLuc inh: inactive
